# An excerpt weighted towards active compounds, which were near 1.1% of everything screened.
# HTR5A ag: activates human HTR5A in OPRM1-OPRD1 agonist counter-screen | P47898 | HTR5A agonist assay, luminescence, cell-based | activation, % at 9.3 µM | 340,000 tested, 0.61% active; in the data active = activation mostly above about 9.5%, no sharp cut-off; inactive = mostly below about 7.6%;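 note: 0% = cells with vehicle only and 100% = reference agonist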
# MOR-DOR ag: OPRM1-OPRD1 heterodimerization agonism; AID 504326; activation, % at 9.3 µM; cells, luminescence; 340,000 tested, 0.3% active; P35372+P41143; in the data active = activation above about 18%;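 note: 0% = vehicle-treated cells and 100% = reference agonist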
# Target sequence (P35372 whole entry, looked up): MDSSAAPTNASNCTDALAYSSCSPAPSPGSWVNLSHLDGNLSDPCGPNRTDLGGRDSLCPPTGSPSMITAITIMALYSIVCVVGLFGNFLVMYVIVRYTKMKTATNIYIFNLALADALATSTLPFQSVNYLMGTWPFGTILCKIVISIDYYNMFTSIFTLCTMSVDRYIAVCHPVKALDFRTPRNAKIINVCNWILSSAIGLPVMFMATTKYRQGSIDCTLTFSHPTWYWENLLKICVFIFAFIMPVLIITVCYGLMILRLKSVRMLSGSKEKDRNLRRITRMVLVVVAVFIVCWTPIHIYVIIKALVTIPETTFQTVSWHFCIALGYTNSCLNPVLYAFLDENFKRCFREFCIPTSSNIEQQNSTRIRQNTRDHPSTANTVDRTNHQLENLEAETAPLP
# Target sequence (P41143 whole entry, looked up): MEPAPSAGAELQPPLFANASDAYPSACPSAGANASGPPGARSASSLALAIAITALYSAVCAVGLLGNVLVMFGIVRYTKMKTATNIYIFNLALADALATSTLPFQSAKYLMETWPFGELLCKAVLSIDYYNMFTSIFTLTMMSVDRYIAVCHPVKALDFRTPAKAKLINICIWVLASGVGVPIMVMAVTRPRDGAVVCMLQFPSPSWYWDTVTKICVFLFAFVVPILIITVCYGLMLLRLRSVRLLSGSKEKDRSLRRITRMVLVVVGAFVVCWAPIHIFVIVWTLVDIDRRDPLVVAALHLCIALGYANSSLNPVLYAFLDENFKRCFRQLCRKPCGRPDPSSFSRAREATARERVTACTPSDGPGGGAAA
# OPRM1-OPRD1 inv: mu-delta opioid heterodimer inverse agonism; cell-based MOR-DOR heterodimer luminescence; inhibition, % at 9.3 µM; 340,000 tested, 0.21% active; AID 504357; in the data active = inhibition above about 22%, passing the limit was not always enough;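 note: 0% = cells with DMSO and 100% = wells without cells with DMSO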
# HTR5A inv ctr: counter-screen for OPRM1-OPRD1 inverse agonists: human HTR5A inverse agonism; P47898; HTR5A cell line, luminescence; inhibition, % at 9.3 µM; 340,000 tested, 0.083% active; AID 504634; in the data active = inhibition mostly above about 23%, no sharp cut-off; inactive = mostly below about 18%;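 note: 0% = cells with DMSO and 100% = no-cell wells with DMSO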
# MOR-DOR inv conf: confirmation of human OPRM1-OPRD1 heterodimerization inverse agonists; shares compounds with OPRM1-OPRD1 inv; cells expressing OPRM1/OPRD1 heterodimer, luminescence; inhibition, % at 9.3 µM; 580 tested, 20% active; AID 504900; in the data active = inhibition above about 32%;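 note: 0% = cells with DMSO and 100% = wells lacking cells with DMSO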
# HTR5A inv ctr2: inverse agonist of human HTR5A in OPRM1-OPRD1 counter-screen; AID 504914; 580 tested, under 10 active; shares compounds with OPRM1-OPRD1 inv; HTR5A-expressing cells, luminescence, inverse agonism; inhibition, % at 9.3 µM; call rule not given here;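 note: 0% = cells with DMSO and 100% = no-cell wells with DMSO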
# An asterisk follows results filed as active; i = inactive; · = not tested or not shown.
SMILES,HTR5A ag,MOR-DOR ag,OPRM1-OPRD1 inv,HTR5A inv ctr,MOR-DOR inv conf,HTR5A inv ctr2
CCC(C)c1ccc(O)c(NC(=S)NC(=O)c2cccnc2)c1 (stereo not given),-7,-9,47*,19,i,-3
CC(C)Oc1ccc(C2CC(=O)NC2=O)cc1 (stereo not given),1,-2,11,-10,·,·
COc1cccc([C@@H]2Oc3ccc(OC)cc3C(=O)[C@H]2O)c1,-3,-6,35*,4,19,9
O=[N+]([O-])c1ccc(/C=N/Nc2nc(NCc3ccccc3)nc(N3CCOCC3)n2)cc1,-4,3,-14,9,·,·
Cc1ccc(S(=O)(=O)NCCN2CCOCC2)s1,5,-3,17,6,·,·
O=C(NNc1ccccc1)c1ccc(Cl)c(Cl)c1,-2,-9,40*,8,54*,14
CCNC(=O)c1cccc(NC(=O)c2cc(C3CC3)nc3c2cnn3C(C)C)c1,-8,-1,4,18,·,·
O=C(CCN1C(=O)C2C3CC(C(Br)C3Br)C2C1=O)OCC(=O)c1cccc([N+](=O)[O-])c1 (stereo not given),1,-3,21*,18,38*,15
CC(C)OC(=O)C(=O)NNc1ccccc1,-3,-3,24*,8,4,3
CCCc1cc(=O)oc2cc(C)cc(OCC(=O)NC3CC3)c12,-3,-1,7,4,·,·
COc1ccccc1NC(C)C(=O)Nc1ccc(C(C)=O)cc1 (stereo not given),14,-2,10,-38,·,·
CC(=O)Nc1ccc(NC(=O)CCC(=O)OCC(=O)c2cccc([N+](=O)[O-])c2)cc1,-12,-11,71*,30,-12,-18
CN1C(=O)/C(=C/c2ccc(O)c([N+](=O)[O-])c2)N(C)C1=S,5,-6,33*,11,8,19
O=C1C(=O)N(Cc2cccs2)c2ccccc21,0,-9,48*,0,16,-1
O=C1N(Cc2ccccc2)CC2(Br)COCOC12O (stereo not given),-5,-9,45*,19,-21,-1
O=S(=O)(NN=C1CCCCCC1)c1ccc(Cl)cc1,3,-3,17,-30,·,·
CCN(CC)Cc1c(O)ccc2occ(C(=O)c3ccccc3)c12,-2,-2,12,8,·,·
O=C(CCC(=O)OCC(=O)c1cccc([N+](=O)[O-])c1)Nc1ccccc1Cl,-12,-17,77*,26,-56,1
CC1=C/C(=C(/c2ccc(O)c(C)c2)c2ccccc2S(=O)(=O)O)C=CC1=O,-5,-7,29*,15,i,-9
Cn1cnc([N+](=O)[O-])c1S(=O)(=O)c1cccc(Cl)c1,-3,-4,29*,16,-20,-90
CC(C)c1ccc(NC2(C#N)C(=O)Nc3ccccc32)cc1 (stereo not given),-3,-10,59*,3,-13,-19
CCOC(=O)c1c(NC(=O)CSc2n[nH]c(-c3ccco3)n2)sc(C)c1C,5,0,0,-24,·,·
Cc1[nH][nH]c(=O)c1C(c1c(C)[nH][nH]c1=O)c1cn(Cc2ccc(F)cc2)c2ccccc12,1,-8,43*,15,2,-3
COc1ccc(-c2cc(C(=O)OCC(=O)c3ccc(C)c([N+](=O)[O-])c3)c3ccccc3n2)cc1,-1,-2,12,-26,·,·
COc1ccccc1NCC(=O)c1ccc(C)c(C)c1,-3,-6,31*,-17,-13,-7
O=C(NC(=S)Nc1ccccc1O)c1cncc(Br)c1,-4,-8,41*,10,-99,-32
Cc1ccc2[nH]cc(CCNC(=O)c3ccc4c(c3)OCO4)c2c1,-1,-1,3,4,·,·
COc1cc(/C=N/NC(=O)c2ccc(COc3cc(C)ccc3C(C)C)cc2)cc(OC)c1O,0,5,-24,6,·,·

# Screening data as filed in PubChem.
